# Measured values as given in publication PMC7826789 (International Journal of Molecular Sciences, 2021).
compound,measurement,setting,value
Cc1ccc(-c2cc(-c3c[nH]nc3-c3ccccn3)ccn2)cc1 [GW684088],Kinases covered,TGFBR1,TGFBR1
COc1cc(-c2cncc(-c3cnn(C4CCNCC4)c3)c2)cc(OC)c1OC [K05908],Kinases covered,TGFBR1,TGFBR1
CCn1cc(-c2ccnc3[nH]c(-c4cccc(CN(C)C)c4)cc23)c(-c2ccc(NC(=O)N(C)C)cc2)n1 [GSK1070916],Kinases covered,TIE2,TIE2
CCS(=O)(=O)c1ccc(OC)c(Nc2ncc(-c3cccc(OC)c3)o2)c1 [GW580509X],Kinases covered,TNK1,TNK1
COc1cc(N2CCN(C)CC2)ccc1Nc1ncc2c(n1)N(C)c1ccccc1C(=O)N2 [XMD8-87],Kinases covered,TNK2,TNK2
CNS(=O)(=O)c1ccc(N(C)C)c(Nc2ncnc3cc(OC)c(OC)cc23)c1 [GSK114],Kinases covered,TNNI3K,TNNI3K
CC(=O)c1c(C)c2cnc(Nc3ccc(N4CCNCC4)cn3)nc2n(C2CCCC2)c1=O [PFE-PKIS 32],Kinases covered,TTK,TTK
CCS(=O)(=O)c1ccc(OC)c(Nc2ncc(-c3cccc(F)c3)o2)c1 [GW621970X],Kinases covered,YES,YES
